Our source for the composite z-score values is PubChem BioAssay.

Each structure is given as a SMILES string.

This assay relates to Fibrinogen (Alexa647-labelled). The assay can be described thus: fibrinogen binders on compound microarrays, profiling panel, artefact control for SMM control-protein annotation, biochemical, small-molecule microarray, 635/667 nm fluorescence (AID 1131).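 Also: z-score merges 667 nm fluorescence with per-spot signal-to-noise over triplicate slides.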 The conditions noted are these: fibrinogen-A647 binding fluorescence, higher = more signal.
Regarding `CO[C@H]1O[C@H](CO)[C@@H](OC(=O)Nc2ccccc2)[C@@H]2OC(=O)[C@H](Cc3ccccc3)C/C=C/C[C@@H](Cc3ccccc3)C(=O)O[C@@H]12`, the composite z-score came to 0.718. With `CCCCC(=C=CC[C@@H](O)c1ccc(OCCO)cc1)C[C@@H](O)c1ccccn1` the figure was 0.141; with `C=CCC(OC(C)=O)[C@@H]1[C@@H](N(Cc2cccc3ccccc23)C(=O)c2ccc(-c3ccccc3)cc2)c2cc(OCCCO)ccc2N1C(=O)c1ccc2ccccc2n1` (stereo not given in full), 0.677. For `COCCOC(=O)N1C(=O)[C@@]2(c3cc(C#CC4(O)CCCCCC4)ccc31)[C@H](c1ccc(OCCO)cc1)N1[C@H](c3ccccc3)[C@H](c3ccccc3)OC(=O)[C@H]1[C@@H]2C(N)=O`, the composite z-score was 0.892.

On to `COc1ccc([Si](C)(C)[C@H]2[C@H](CCO)O[C@@]3(C(=O)N(Cc4ccc(N5CCOC5=O)cc4)c4ccccc43)[C@@H]2C)cc1`, for which the composite z-score was 0.45. With `Cc1c(-c2ccc(-c3ccc(Cl)c(Cl)c3)o2)nc(-c2ccccc2)c2c1CO[Si]2(C(C)C)C(C)C` the figure was 0.407; with `O=C1OCCC=C[C@H]2OC34C=CCN(CCN5CCOCC5)C(=O)[C@H]3N(CCCO)C(=O)[C@@H]4C12` (stereo not given in full), -0.0881; with `COC(=O)[C@@]1(Cc2ccc(F)cc2)[C@H]2c3cc(C(=O)N(C)C)n(CCO)c3C[C@H]2CN1C(=O)c1ccccc1`, 0.797.

Consider `CC(C)C[C@H]1NC(=O)[C@@H](C)NC(=O)[C@@]23C(=O)N[C@@H](Cc4ccccc4)C2[C@H](C)[C@@]2(C)O[C@H]2C3/C=C/C/C=C\CNC1=O` (stereo not given in full), for which the composite z-score was -0.212. With `N#Cc1ccc(C(O)C2C=CC3C(=O)N(c4ccccc4)C(=O)C3N2Nc2ccc([N+](=O)[O-])cc2)cc1` (stereo not given) the figure was 0.991; with `CN(C)CCCC[C@@H]1NC(=O)[C@@H]2C[C@H](C(=O)NCc3ccc(F)cc3)[C@H](c3ccc(O)cc3)N2C1=O`, 0.348; with `CC(=O)c1ccc(C(O)C2C=CC3C(=O)N(C)C(=O)C3N2NC(=O)OC(C)(C)C)cc1` (stereo not given), 1.05. `CO[C@H]1O[C@H](CO)[C@@H](OC(=O)Nc2ccc3c(c2)OCO3)[C@@H]2OC(=O)[C@@H](Cc3ccccc3)C/C=C/C[C@H](Cc3ccccc3)C(=O)O[C@@H]12` had a composite z-score of 0.659. `O=C1NC(=O)C2C1C=CC(C(O)c1cccc(O)c1)N2Nc1ccc(Cl)cc1Cl` (stereo not given) yielded a composite z-score of -0.348.

Take `Cc1ccc(S[C@]2(C(=O)NCCCN(C)C)CC(=O)N(Cc3ccccc3Cl)[C@@H]2c2ccc(CO)cc2I)cc1`: the composite z-score was -1.05. With `O=c1cccc(-c2ccccc2C(F)(F)F)o1`, the composite z-score is -2.29. With `COCCOC(=O)N1C(=O)[C@@]2(c3cc(C#CCC(C(=O)OC)C(=O)OC)ccc31)[C@H](c1ccc(OCCO)cc1)N1[C@H](c3ccccc3)[C@H](c3ccccc3)OC(=O)[C@H]1[C@@H]2C(=O)N1CCCCCCC1` the figure was 0.686. Next, `C[C@H]1NC(=O)C([C@@H](C)OCc2ccccc2)NC(=O)[C@@]23C(=O)N[C@@H](Cc4ccccc4)C2[C@H](C)[C@@]2(C)O[C@H]2C3/C=C/C/C=C\CNC1=O` (stereo not given in full): -0.394; `COCC(=C=CC[C@@H](O)c1cccc(OCCO)c1)C[C@@H](O)COCc1ccccc1`: -0.272; `C=C(CCCC)C(=O)CC[C@H](OC(C)=O)c1ccccc1OCCO`: -0.107. With `CCC[C@@H]1C=C(C(=O)OCC)[C@H](c2ccccc2)N1S(=O)(=O)c1ccc(C)cc1` the figure was 0.979. Turning to `COCCOC(=O)N1C(=O)[C@@]2(c3cc(C#CC4(O)CCCCCC4)ccc31)[C@H](C(=O)N1CCc3cc(OC)c(OC)cc3C1)[C@H]1C(=O)O[C@H](c3ccccc3)[C@H](c3ccccc3)N1[C@@H]2c1ccc(O)cc1`, the composite z-score came to 0.853. Next, `Cc1ccc(F)cc1S(=O)(=O)N[C@@H]1CCN(Cc2ccc3c(c2)OCO3)C1`: 0.125; `COCCOC(=O)N1C(=O)[C@@]2(c3cc(C#CC4(O)CCCCCC4)ccc31)[C@H](c1ccc(OCCO)cc1)N1[C@H](c3ccccc3)[C@H](c3ccccc3)OC(=O)[C@H]1[C@@H]2C(=O)N1CCCCCCC1`: 0.95.

`CC(c1ccccc1)C(O)C1C=CC2C(=O)N(c3ccccc3)C(=O)C2N1Nc1ccc(C#N)cc1` (stereo not given) registered a composite z-score of 0.993. Compound `COC(=O)C(CC#Cc1ccc2c(c1)[C@]1(C(=O)N2)[C@H](c2ccc(O)cc2)N2[C@H](c3ccccc3)[C@H](c3ccccc3)OC(=O)[C@H]2[C@@H]1C(=O)N1CCc2cc(OC)c(OC)cc2C1)C(=O)OC` gave a composite z-score of 0.742. Next, `C[N+](C)(C)CCCCCCNC(=O)[C@H]1C[C@H]2C(=O)NCC(=O)N2[C@H]1c1cccc(OCCO)c1`: 0.0104; `COC(=O)c1c(CC[C@@H](CO)NC(=O)N[C@@H](Cc2ccccc2)Cn2cc(-c3cncn3C)nn2)oc(C(C)=O)c1C(=O)OC`: 0.107; `O=C1O[C@@H](c2ccccc2)[C@@H](c2ccccc2)N2[C@@H](c3ccc(O)cc3)[C@]3(C(=O)Nc4ccc(C#CC5=CCCCC5)cc43)[C@@H](C(=O)N3CCCCCCC3)[C@H]12`: 0.836. Next, `COC(=O)C1=CC(CCCO)=CC(C2CC2)N(Cc2cccc(OC(F)(F)F)c2)C=C1C(=O)OC` (stereo not given): 0.884; `COCCOC(=O)N1C(=O)[C@@]2(c3cc(C#CCC(C(=O)OC)C(=O)OC)ccc31)[C@H](C(=O)N1CCCCCCC1)[C@H]1C(=O)O[C@H](c3ccccc3)[C@H](c3ccccc3)N1[C@@H]2c1ccccc1OCCO`: 0.775; `COCCOC(=O)N1C(=O)[C@@]2(c3cc(C#CCCO)ccc31)[C@H](c1ccccc1OCCO)N1[C@H](c3ccccc3)[C@H](c3ccccc3)OC(=O)[C@H]1[C@@H]2C(=O)N1CCc2cc(OC)c(OC)cc2C1`: 0.869. Next, `COC(=O)[C@@H]1N=C(c2ccc(OCCCO)cc2)O[C@@H]1c1ccccc1CN=[N+]=[N-]`: 0.38; `COC(=O)[C@H](Cc1ccc(O)cc1)N1CC2=CCCC=C[C@@H]2[C@H]1[C@H](O)Cc1ccccc1`: 0.92; `C=CC[C@@]1(C(=O)N(C)C)N=C(c2ccc(OCCCO)cc2)O[C@@H]1c1ccccc1`: 0.3.
